IDE exosite inh: insulin-degrading enzyme (human) exo-site inhibition; P14735; AID 1259349; actives 6.3% (n = 17,000); purified IDE, FL-6b probe fluorescence polarization; hits give low values; z-score at 20 µM;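 active means z-score of -3 or lower, meaning strong loss of probe binding signal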;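 further: His-tagged human IDE residues 42-1019 made in E. coli with 30 nM FL-6b probe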
Starred values were filed as active, the others as inactive; ! = not confirmed by another sample. This is one part of a sample in which hits are shown more often than they occur.

SMILES | IDE exosite inh
CS(=O)(=O)N1CC(=O)N2[C@H](CO)[C@H](c3ccc(Br)cc3)[C@@H]2C1 | -0.52
O=C1CN(Cc2ccc(F)cc2)C[C@H]2[C@@H](c3ccc(Br)cc3)[C@@H](CO)N12 | 2.4
CO[C@H]1CN(C)C(=O)c2ccc(NC(=O)Nc3c(C)noc3C)cc2OC[C@H](C)N(CCC(F)(F)F)C[C@@H]1C | -0.37
CN(C)C(=O)C[C@@H]1CC[C@H]2[C@@H](COC[C@@H](O)CN2S(=O)(=O)c2ccccc2Cl)O1 | 1.4
COc1cccc(S(=O)(=O)N2CCCCN3[C@H](CO)[C@H](c4ccc(C5=CCCCC5)cc4)[C@H]3C2)c1 | 4.2
CCCC#Cc1ccc([C@H]2[C@H](CO)N3CCCCN(Cc4cccnc4)C[C@@H]23)cc1 | 0.4
C/C=C/c1ccc([C@@H]2[C@@H](CN(C)C(=O)CC)N(C(=O)C3CC3)[C@H]2CO)cc1 | 1.1
COc1cccc(C#Cc2ccc([C@@H]3[C@@H](C#N)N(C(=O)C4CCCCC4)[C@H]3CO)cc2)c1 | 2.4
O=C(CC1CC1)N1CC(=O)N2[C@@H](CO)[C@H](c3ccc(C#Cc4ccccc4)cc3)[C@@H]2C1 | -11*
CCS(=O)(=O)N1CC(=O)N2[C@@H](CO)[C@H](c3ccc(-c4ccccc4C)cc3)[C@@H]2C1 | -5.8*
CCS(=O)(=O)N1[C@H](C#N)[C@@H](c2ccc(C3=CCCCC3)cc2)[C@H]1CO | 3
CCN1CC(=O)N2[C@H](C1)[C@H](c1ccc(Br)cc1)[C@@H]2CO | 0.63
COc1ccc(-c2ccc([C@@H]3[C@@H](CO)N(C(=O)C4CCCCC4)[C@H]3C#N)cc2)cc1 | 1.6
C[C@H]1CN([C@@H](C)CO)C(=O)c2ccccc2-c2ccccc2CO[C@@H]1CN(C)C(=O)Nc1ccnc(N2CCOCC2)c1 | -0.98
CCCNC(=O)N1[C@H](CO)[C@H](c2ccc(/C=C/c3ccccc3)cc2)[C@@H]1C#N | 3.5
CO[C@@H]1CN(C)C(=O)c2cc(NS(C)(=O)=O)ccc2OC[C@@H](C)N(Cc2cncnc2)C[C@@H]1C | 1.4
COCC#Cc1ccc([C@H]2[C@H](CO)N3CCCCN(Cc4cncnc4)C[C@@H]23)cc1 | 3.8
N#C[C@@H]1[C@H](c2ccc(C#CC3CCCC3)cc2)[C@H](CO)N1C(=O)Cc1ccccn1 | 2.4
O=C(c1ccncc1)N1CC(=O)N2[C@H](C1)[C@H](c1ccc(-c3cccnc3)cc1)[C@@H]2CO | 0.98
Cc1cccc(-c2ccc([C@H]3[C@H]4CN(C(=O)c5cccnc5)CC(=O)N4[C@H]3CO)cc2)c1 | -2.8
O=C(C[C@@H]1C[C@H]2c3cc(NS(=O)(=O)c4ccc(F)cc4)ccc3O[C@H]2[C@H](CO)O1)N1CCc2ccccc2C1 | 0.24
COc1ccc(S(=O)(=O)N2CCCCN3[C@H](CO)[C@H](c4ccc(-c5cccnc5)cc4)[C@H]3C2)cc1 | 2.4
CN(C)CC#Cc1ccc([C@@H]2[C@H]3CN(C(=O)c4ccc5c(c4)OCO5)CCCCN3[C@H]2CO)cc1 | 1.2
Cn1cnc(S(=O)(=O)N2CCCCN3[C@H](CO)[C@H](c4ccc(C5=CCCCC5)cc4)[C@@H]3C2)c1 | -0.73
Cc1ccccc1-c1ccc([C@@H]2[C@@H](CO)N3CCCCN(C(=O)c4cccnc4)C[C@H]23)cc1 | -2.2
SMILES | IDE exosite inh
COc1cccc(-c2ccc([C@H]3[C@@H](C#N)N(C(=O)c4ccccn4)[C@@H]3CO)cc2)c1 | -4.3*
Cc1cc(C(=O)Nc2ccc3c(c2)C(=O)N(C)[C@H]2CC[C@@H](CC(=O)NCc4ccc(-c5ccccc5)cc4)O[C@H]2CO3)no1 | 0.0011
CN(C)C(=O)c1ccc(-c2ccc([C@@H]3[C@H](CO)N4C(=O)CN(C(=O)C5CCCC5)C[C@@H]34)cc2)cc1 | 0.12
C[C@@H]1CN([C@@H](C)CO)C(=O)c2cc(/C=C/c3ccccc3)cnc2O[C@@H]1CN(C)S(=O)(=O)c1ccccc1F | -4*
CO[C@@H]1CN(C)C(=O)c2ccc(NS(=O)(=O)CC(F)(F)F)cc2OC[C@H](C)N(C(=O)NC(C)C)C[C@H]1C | -0.45
OC[C@@H]1[C@H](c2ccc(-c3ccccc3F)cc2)[C@@H]2CN(Cc3cncnc3)CCCCN12 | -1.6
CN(C)C(=O)c1cccc(-c2ccc([C@H]3[C@H]4CN(C(=O)CC5CC5)CC(=O)N4[C@H]3CO)cc2)c1 | 5.3
O=C(CC1CC1)N1CC2(C1)[C@H](c1ccccc1)[C@@H](CO)N2Cc1ccccn1 | 1.4
O=C(Nc1cccc(F)c1)N1CC(=O)N2[C@H](CO)[C@H](c3ccc(C#CCC4CCCC4)cc3)[C@@H]2C1 | 2.9
Cc1cccc(-c2ccc([C@@H]3[C@H](CO)N4CCCCN(S(=O)(=O)c5cccs5)C[C@@H]34)cc2)c1 | -8*
OC[C@H]1[C@@H](c2ccc(C#Cc3ccccc3)cc2)[C@@H]2CN(Cc3cncnc3)CCCCN12 | -16*
O=C(c1ccccc1F)N1CC(=O)N2[C@H](CO)[C@@H](c3ccc(-c4ccc(F)cc4)cc3)[C@@H]2C1 | -0.13
COc1ccc(NC(=O)N2CCCCN3[C@H](CO)[C@@H](c4ccc(-c5ccccc5C)cc4)[C@@H]3C2)cc1 | 0.55
COCC#Cc1ccc([C@H]2[C@@H](CO)N3CCCCN(C(=O)NC4CCCC4)C[C@@H]23)cc1 | -1.2
O=C(c1cnccn1)N1CC(=O)N2[C@@H](CO)[C@H](c3ccc(C#CCc4ccccc4)cc3)[C@@H]2C1 | 0.7
O=C1CN(S(=O)(=O)Cc2ccccc2)C[C@@H]2[C@H](c3ccc(C#Cc4ccc(F)cc4)cc3)[C@@H](CO)N12 | 0.052
COCC(=O)NC[C@H]1N[C@H](CO)[C@@H]1c1ccc(-c2ccccc2)cc1 | -0.6
CCCNC(=O)N1CC(=O)N2[C@H](CO)[C@H](c3ccc(-c4cccc(C)c4)cc3)[C@@H]2C1 | -16*
COc1ccc2c3c(n(C)c2c1)[C@H](CO)N(C(=O)Nc1ccc(F)cc1)CC31CCN(C(=O)Nc2ccc(F)cc2F)CC1 | 0.72
CCC(=O)N1Cc2cc(C(=O)NCCOC)nc(-c3cccc(-c4ccc(C#N)cc4)c3)c2[C@@H]1CCO | 0.45
Cn1cnc(S(=O)(=O)N2CCCCN3[C@H](CO)[C@@H](c4ccc(-c5cccc(F)c5)cc4)[C@@H]3C2)c1 | -3.7*
O=C(C[C@H]1CC[C@@H]2[C@H](COC[C@@H](O)CN2C(=O)c2ccncc2)O1)NCc1cc(F)cc(F)c1 | 0.3
CS(=O)(=O)N1[C@H](CO)[C@@H](c2ccccc2-c2ccccc2F)[C@@H]1C#N | -0.25
O=C(C1CC1)N1CC(=O)N2[C@H](CO)[C@@H](c3ccc(C#CC4CCCC4)cc3)[C@H]2C1 | 2.1
CCC(=O)N(C[C@@H]1N[C@H](CO)[C@@H]1c1ccc(C#C[C@@H](C)O)cc1)C1CCCCC1 | 1.2
SMILES | IDE exosite inh
C/C=C/c1ccc([C@@H]2[C@@H](CO)N3C(=O)CN(C(=O)c4ccncc4)C[C@H]23)cc1 | 0.78
COc1ccc(-c2ccc([C@H]3[C@@H](CO)N4C(=O)CN(C(=O)c5cccnc5)C[C@H]34)cc2)cc1 | -4.9*
COc1cccc(S(=O)(=O)N2CCCCN3[C@H](C2)[C@@H](c2ccc(-c4ccccc4)cc2)[C@@H]3CO)c1 | 3
COc1ccc(NC(=O)N2CCC3(CC2)CN(C(=O)C2CCC2)[C@H](CO)c2c3c3ccc(OC)cc3n2C)cc1 | -0.081
Cc1cccc(-c2ccc([C@H]3[C@H](CO)N4C(=O)CN(C(=O)c5cccnc5)C[C@@H]34)cc2)c1 | -9.6*
O=C1NCCOCn2nncc2CC[C@H]1Cc1cccc(Cl)c1 | -0.57

Screening data: PubChem BioAssay, Broad Institute
